Measurements reported in PubChem BioAssay (EPA / NIEHS).
Inconclusive results are not listed. Active and inactive are the calls of the source. The calls were made as follows, unless noted: active = hit-call score of the fitted dose curve at least 0.9, where 1 is the maximum; inactive = score below 0.9.

Experiments:
[1] = ACEA_ER_80hr: ACEA Biosciences xCELLigence Real-Time Cell Analysis on Estrogen Receptor Agonism for Proliferation (AID 2282667; active = hit-call score of the fitted dose curve at least 0.9, where 1 is the maximum); conditions: T47D proliferation, impedance (xCELLigence), 80 h
Procedure, shortened: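 T-47D cells monitored by electrical impedance (xCELLigence) with compound present throughout; 80 h timepoint, positive-direction fitting versus DMSO. Eight-point 1:4 dilutions from 100 uM final, duplicate plates.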

[2] = ATG_CRE_CIS: Attagene CIS-FACTORIAL HepG2 Assay for human cAMP Responsive Element (CRE) binding protein 3 (AID 2282926); conditions: HepG2 CRE cis-reporter, Attagene multiplexed mRNA; actives raise or lower the signal
Procedure, shortened: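 Induced reporter mRNA from a CRE cis element, measured in HepG2 among many multiplexed units at 24 h. Detection used RT-PCR plus capillary electrophoresis of fluorescent fragments; DMSO served as negative control.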

[3] = biological target: CCAAT/enhancer-binding protein beta (Homo sapiens) (UniProt P17676); assay: ATG_C_EBP_CIS: Attagene CIS-FACTORIAL HepG2 Assay for human CCAAT/Enhancer Binding Protein (C/EBP) beta (AID 2282927); conditions: HepG2 Attagene cis-factorial transcription factor reporter; actives raise or lower the signal
Procedure, shortened: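 RT-PCR/capillary electrophoresis fluorescence of reporter mRNA, 24 h post-dose, in HepG2 cells carrying transfected cis-promoter reporter units. Bidirectional curve fitting against DMSO baseline captures gain or loss of signal.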

[4] = ATG_CMV_CIS: Attagene CIS-FACTORIAL HepG2 Assay for human CMV (Internal Marker) (AID 2282928); conditions: HepG2 CMV promoter reporter, transcription factor profiling; actives raise or lower the signal;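 also: endpoint acts as a background internal control marker rather than a target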
Procedure, shortened: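 Readout: fluorescent reporter cDNA fragments separated by capillary electrophoresis after RT-PCR and HpaI cut. Cells: HepG2 carrying transfected cis-promoter reporter constructs, dosed 24 h. Endpoint serves as background internal-marker control, fit bidirectionally versus DMSO.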

[5] = ATG_DR4_LXR_CIS: Attagene CIS-FACTORIAL HepG2 Assay for human Liver X Receptor (LXR), DR4 submotif (AID 2282929); conditions: HepG2 Attagene DR4 cis-reporter, mRNA transcription; actives raise or lower the signal
Procedure, shortened: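 DR4 cis-reporter in HepG2, 24 h exposure. Detection: RT-PCR, 6-FAM labelling, CE fragment analysis. Endpoint fitted bidirectionally, DMSO = baseline.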

[6] = biological target: Aryl hydrocarbon receptor (Homo sapiens) (UniProt P35869); assay: ATG_Ahr_CIS: Attagene CIS-FACTORIAL HepG2 Assay for human Aryl Hydrocarbon Receptor (Ahr) (AID 2282930); conditions: HepG2 AhR cis-factorial reporter transcription; actives raise or lower the signal
Procedure, shortened: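 HepG2 cells transiently transfected with cis-element-driven multiplexed reporter transcription units; endogenous transcription factor activity measured as reporter mRNA 24 h after dosing. RT-PCR, 6-FAM labelling, HpaI digestion, capillary electrophoresis; bidirectional fitting versus DMSO baseline.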

[7] = ATG_AP_1_CIS: Attagene CIS-FACTORIAL HepG2 Assay for human Activator Protein 1 (AP-1) (AID 2282931); conditions: HepG2 Attagene cis-factorial AP-1 reporter mRNA; actives raise or lower the signal
Procedure, shortened: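 Cis-regulated reporter units transiently expressed in HepG2 report endogenous transcription-factor activity. Signal: reporter mRNA at 24 h, via RT-PCR and fluorescent capillary electrophoresis. Endpoint derived by bidirectional fitting, DMSO as negative control.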

[8] = ATG_AP_2_CIS: Attagene CIS-FACTORIAL HepG2 Assay for human Activator Protein 2 (AP-2) (AID 2282932); conditions: HepG2 AP-2 cis-reporter, Attagene transcription factor profiling; actives raise or lower the signal
Procedure, shortened: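 Cells (HepG2) transfected with promoter-driven reporter constructs, treated 24 h. Total RNA reverse-transcribed, reporter cDNA PCR-amplified, FAM-labelled by primer extension, digested, resolved by capillary electrophoresis. Activity fitted both directions versus DMSO.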

[9] = ATG_BRE_CIS: Attagene CIS-FACTORIAL HepG2 Assay for human Bone Morphogenetic Protein (BMP) Response Element (BRE) (AID 2282933); conditions: HepG2 BMP response element reporter, Attagene transcription factor profiling; actives raise or lower the signal
Procedure, shortened: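 Gain- or loss-of-signal was derived by bidirectional fitting against DMSO controls. The signal came from reporter mRNA, measured by RT-PCR and capillary electrophoresis, in HepG2 cells transiently carrying multiple reporter units and dosed for 24 h.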

[10] = biological target: Retinoic acid receptor alpha (Homo sapiens) (UniProt P10276); assay: ATG_DR5_RAR_CIS: Attagene CIS-FACTORIAL HepG2 Assay for human Retinoic Acid Receptor Alpha (RARE), DR5 submotif (AID 2282934); conditions: HepG2 Attagene cis-factorial RARE DR5 reporter, mRNA; actives raise or lower the signal
Procedure, shortened: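 HepG2 cells transiently transfected with multiplexed reporter units under cis (DR5 RARE) promoters, so endogenous transcription factor activity is measured. After 24 h compound exposure, reporter mRNA is quantified by RT-PCR with fluorescent labelling and capillary electrophoresis; bidirectional fitting versus DMSO.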

[11] = biological target: Transcription factor E2F1 (Homo sapiens) (UniProt Q01094); assay: ATG_E2F_CIS: Attagene CIS-FACTORIAL HepG2 Assay for human E2F Transcription Factor 1 (AID 2282935); conditions: HepG2 Attagene cis-reporter, E2F reporter RNA transcripts; actives raise or lower the signal
Procedure, shortened: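 First, HepG2 cells were transfected with reporter transcription units. Next, they were dosed for 24 h. Then RNA was isolated, converted to cDNA, PCR-amplified, FAM-labeled, HpaI-digested and analyzed by capillary electrophoresis.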

[12] = ATG_E_Box_CIS: Attagene CIS-FACTORIAL HepG2 Assay for human Enhancer Box (E-box) (AID 2282936); conditions: HepG2 E-box cis-reporter transcription, actives raise or lower the signal
Procedure, shortened: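 Endogenous transcription factor activity was sensed in human HepG2 liver cells through transfected cis-promoter reporter units. After 24 h of dosing, total RNA was reverse-transcribed and reporter cDNA resolved by capillary electrophoresis.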

[13] = ATG_M_61_CIS: Attagene CIS-FACTORIAL HepG2 Assay for M61 Transcription Factor (Internal Marker) (AID 2282937); conditions: HepG2 Attagene CIS-FACTORIAL M61 internal marker reporter; actives raise or lower the signal
Procedure, shortened: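 Background-control endpoint: HepG2 cells with cis-regulated reporter constructs, 24 h exposure, reporter mRNA detected via fluorescent primer extension and capillary electrophoresis; values from bidirectional fitting with DMSO baseline.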

[14] = ATG_EGR_CIS: Attagene CIS-FACTORIAL HepG2 Assay for human Early Growth Response 1 (EGR1) (AID 2282938); conditions: HepG2 Attagene CIS-FACTORIAL EGR reporter mRNA; actives raise or lower the signal
Procedure, shortened: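 Endpoint derived by bidirectional fitting versus DMSO vehicle. Method: cis-promoter reporter units transfected into HepG2, 24 h dosing, RNA isolation, RT-PCR with 6-FAM primer extension and HpaI digestion, then capillary electrophoresis fluorescence detection.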

[15] = ATG_M_19_CIS: Attagene CIS-FACTORIAL HepG2 Assay for M19 Transcription Factor (Internal Marker) (AID 2282939); conditions: HepG2 Attagene CIS-FACTORIAL M19 internal marker reporter; actives raise or lower the signal
Procedure, shortened: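 Following a 24 h exposure, RNA from transfected HepG2 cells was reverse-transcribed, PCR-amplified with reporter-specific primers, end-labelled with 6-FAM and HpaI-digested before capillary separation. Values represent gain or loss versus DMSO.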

[16] = ATG_Ets_CIS: Attagene CIS-FACTORIAL HepG2 Assay for human Erythroblast Transformation Specific (ETS) (AID 2282941); conditions: HepG2 ETS cis-reporter transcription, actives raise or lower the signal
Procedure, shortened: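 RT-PCR/capillary electrophoresis fluorescence read-out of reporter mRNA; HepG2 transient multi-reporter transfection; 24 h compound exposure; gain or loss of signal fitted bidirectionally relative to DMSO.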

[17] = biological target: Hepatocyte nuclear factor 3-beta (Homo sapiens) (UniProt Q9Y261); assay: ATG_FoxA2_CIS: Attagene CIS-FACTORIAL HepG2 Assay for human Forkhead box A2 (FOXA2) (AID 2282942); conditions: HepG2 cis-reporter transcription factor activity, 24 h; actives raise or lower the signal
Procedure, shortened: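 Measured: reporter mRNA induction or loss in HepG2 transiently carrying multiple cis-regulated reporter units, 24 h after dosing. Quantified by RT-PCR plus capillary electrophoresis, normalised to DMSO.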

[18] = ATG_FoxO_CIS: Attagene CIS-FACTORIAL HepG2 Assay for human Forkhead box O (FoxO) (AID 2282943); conditions: HepG2 Attagene cis-reporter, FoxO element, mRNA; actives raise or lower the signal
Procedure, shortened: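 HepG2 cells transiently transfected with cis-promoter-driven multiple reporter transcription units; 24 h after chemical dosing, reporter mRNA quantified by RT-PCR, fluorescent primer extension, HpaI digestion and capillary electrophoresis. Bidirectional fitting versus DMSO baseline.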

[19] = ATG_GATA_CIS: Attagene CIS-FACTORIAL HepG2 Assay for human GATA Binding Protein (AID 2282944); conditions: HepG2 GATA cis-element reporter, Attagene multiplex mRNA; actives raise or lower the signal
Procedure, shortened: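 DMSO serves as negative control and baseline for bidirectional fitting of reporter mRNA changes. HepG2 cells bearing transiently transfected cis-promoter reporters were exposed 24 h; transcripts detected via RT-PCR and capillary electrophoresis.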

[20] = ATG_ERE_CIS: Attagene CIS-FACTORIAL HepG2 Assay for Estrogen Response Element (ERE) (AID 2282940); conditions: HepG2 ERE cis-reporter, Attagene RNA transcript; actives raise or lower the signal
Procedure, shortened: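 HepG2, transient cis-reporter units, 24 h exposure. RNA isolated, oligo(dT) RT, reporter-specific PCR, FAM extension, HpaI cut, CE detection. Gain/loss-of-signal vs DMSO.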

Measured: AC50

Chain of Hepatocyte nuclear factor 3-beta (Homo sapiens) (Q9Y261 whole entry, looked up): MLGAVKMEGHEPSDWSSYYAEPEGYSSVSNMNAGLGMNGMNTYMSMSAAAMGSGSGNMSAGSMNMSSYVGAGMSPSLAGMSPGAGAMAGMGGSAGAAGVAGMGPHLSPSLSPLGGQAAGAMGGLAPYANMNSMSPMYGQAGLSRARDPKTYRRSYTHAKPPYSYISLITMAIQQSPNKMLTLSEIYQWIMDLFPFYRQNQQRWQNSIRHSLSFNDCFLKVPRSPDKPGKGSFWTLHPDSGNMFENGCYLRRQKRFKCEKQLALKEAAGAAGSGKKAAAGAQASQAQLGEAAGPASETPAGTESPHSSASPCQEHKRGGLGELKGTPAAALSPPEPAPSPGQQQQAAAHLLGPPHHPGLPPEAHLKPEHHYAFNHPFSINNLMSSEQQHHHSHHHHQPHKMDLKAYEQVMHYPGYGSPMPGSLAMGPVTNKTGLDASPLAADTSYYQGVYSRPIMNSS
Chain of Transcription factor E2F1 (Homo sapiens) (Q01094 whole entry, looked up): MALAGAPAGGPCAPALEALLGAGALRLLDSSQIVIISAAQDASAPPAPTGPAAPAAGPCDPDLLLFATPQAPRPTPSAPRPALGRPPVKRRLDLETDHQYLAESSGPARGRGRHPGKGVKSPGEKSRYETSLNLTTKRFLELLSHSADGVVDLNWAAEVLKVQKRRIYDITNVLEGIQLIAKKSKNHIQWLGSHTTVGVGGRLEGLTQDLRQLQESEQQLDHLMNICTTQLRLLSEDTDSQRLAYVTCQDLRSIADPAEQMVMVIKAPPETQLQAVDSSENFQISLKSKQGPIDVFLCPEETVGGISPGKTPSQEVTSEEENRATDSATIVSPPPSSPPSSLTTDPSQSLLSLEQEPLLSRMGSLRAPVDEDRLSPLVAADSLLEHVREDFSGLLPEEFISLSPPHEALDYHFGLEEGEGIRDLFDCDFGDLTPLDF
Chain of CCAAT/enhancer-binding protein beta (Homo sapiens) (P17676 whole entry, looked up): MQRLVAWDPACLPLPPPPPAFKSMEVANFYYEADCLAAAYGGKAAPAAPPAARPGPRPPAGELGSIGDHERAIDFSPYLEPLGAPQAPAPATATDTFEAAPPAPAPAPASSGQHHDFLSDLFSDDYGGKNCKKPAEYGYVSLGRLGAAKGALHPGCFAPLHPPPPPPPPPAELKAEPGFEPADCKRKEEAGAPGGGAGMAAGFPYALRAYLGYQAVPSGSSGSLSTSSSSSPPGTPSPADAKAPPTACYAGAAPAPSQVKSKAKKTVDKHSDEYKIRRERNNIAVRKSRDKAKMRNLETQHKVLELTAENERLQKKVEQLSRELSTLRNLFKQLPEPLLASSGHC
Chain of Aryl hydrocarbon receptor (Homo sapiens) (P35869 whole entry, looked up): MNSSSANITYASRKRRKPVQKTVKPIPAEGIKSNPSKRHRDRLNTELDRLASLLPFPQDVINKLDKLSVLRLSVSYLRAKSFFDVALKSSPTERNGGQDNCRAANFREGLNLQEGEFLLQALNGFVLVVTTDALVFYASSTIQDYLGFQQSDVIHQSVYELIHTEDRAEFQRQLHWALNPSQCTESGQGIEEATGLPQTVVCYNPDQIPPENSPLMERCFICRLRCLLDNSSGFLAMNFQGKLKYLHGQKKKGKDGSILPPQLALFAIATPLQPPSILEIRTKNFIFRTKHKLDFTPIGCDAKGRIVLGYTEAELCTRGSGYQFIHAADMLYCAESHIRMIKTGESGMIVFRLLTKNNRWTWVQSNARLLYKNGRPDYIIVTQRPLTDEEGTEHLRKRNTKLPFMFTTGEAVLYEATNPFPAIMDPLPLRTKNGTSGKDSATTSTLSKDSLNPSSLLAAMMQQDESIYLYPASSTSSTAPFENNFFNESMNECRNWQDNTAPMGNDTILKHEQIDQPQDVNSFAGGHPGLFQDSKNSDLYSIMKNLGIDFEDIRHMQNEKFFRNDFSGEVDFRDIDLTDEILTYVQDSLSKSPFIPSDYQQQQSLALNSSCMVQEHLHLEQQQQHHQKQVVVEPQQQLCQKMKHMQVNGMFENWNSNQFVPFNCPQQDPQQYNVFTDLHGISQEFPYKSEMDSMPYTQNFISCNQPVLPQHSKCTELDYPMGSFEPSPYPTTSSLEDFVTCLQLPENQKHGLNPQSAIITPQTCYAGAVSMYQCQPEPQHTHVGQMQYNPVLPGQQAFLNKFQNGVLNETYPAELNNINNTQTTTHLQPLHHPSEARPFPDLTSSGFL
Chain of Retinoic acid receptor alpha (Homo sapiens) (P10276 whole entry, looked up): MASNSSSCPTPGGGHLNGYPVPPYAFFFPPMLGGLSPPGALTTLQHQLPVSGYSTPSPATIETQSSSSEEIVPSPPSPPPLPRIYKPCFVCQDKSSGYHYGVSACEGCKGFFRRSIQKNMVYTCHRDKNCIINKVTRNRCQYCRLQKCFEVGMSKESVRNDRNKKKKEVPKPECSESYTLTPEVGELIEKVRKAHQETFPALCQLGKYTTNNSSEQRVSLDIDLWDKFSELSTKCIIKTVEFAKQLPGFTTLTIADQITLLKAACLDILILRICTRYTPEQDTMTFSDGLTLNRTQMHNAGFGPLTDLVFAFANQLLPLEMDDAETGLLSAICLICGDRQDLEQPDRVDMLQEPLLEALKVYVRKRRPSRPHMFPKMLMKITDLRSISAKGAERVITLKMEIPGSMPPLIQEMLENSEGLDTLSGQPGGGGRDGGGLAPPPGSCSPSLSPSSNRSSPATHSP

O=C(O)CCC(F)(F)C(F)(F)C(F)(F)F
not listed: [20]
inactive: all other assays above

CC(C)Nc1ccc(NC(C)C)c2c1C(=O)c1ccccc1C2=O
active: [6] 3.35 µM
inactive: all other assays above

CCN(CC)c1ccc(N=Nc2ccccc2)cc1
active: [1] 50 µM | [6] 5.68 µM | [7] 72.7 µM | [9] 78.8 µM | [14] 12.3 µM | [17] 26.9 µM
not listed: [12] | [20]
inactive: all other assays above

FC(F)(F)C(F)(F)C(F)(F)C(F)(F)C(F)(F)C(F)(F)CC[Si](Cl)(Cl)Cl
not listed: [20]
inactive: all other assays above

Cc1ccc(O)cn1
not listed: [12]
inactive: all other assays above

O=C(O)CCC(F)(F)C(F)(F)C(F)(F)C(F)(F)C(F)(F)C(F)(F)C(F)(F)F
active: [7] 94.3 µM
not listed: [12]
inactive: all other assays above

O=C(Cl)C(F)(F)C(F)(F)C(F)(F)C(F)(F)C(F)(F)C(F)(F)F
active: [7] 159 µM
not listed: [6]
inactive: all other assays above
